About 2,000 (36%) of roughly 5,500 compounds were called active. Roughly 18% stayed inconclusive and do not appear here. Cut-off read from the data, not from the text of the source: active = normalized growth mostly below about 0.91 (no sharp cut-off); inconclusive = no clear call, values can overlap the other calls; inactive = mostly above about 0.92. This is one part of the list.
Assay: chemical genetic growth profiling, strain panel (AID 1159580);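 note: tested at 20 µM; growth read once vehicle control cultures reached saturation at 30 °C; 1 = growth at the plate median or of vehicle wells; lower values mean less growth of the strain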
Conditions: S. cerevisiae deletion strains, growth OD

Measured: normalized growth

O=c1c(-c2ccc3c(c2)OCO3)coc2cc(O)ccc12
inactive: locus YAL013W, strain DEP1, hits give low values 1 | locus YAL021C, strain ccr4, hits give low values 0.994 | locus YAL026C, strain drs2, hits give low values 1 | locus YAL030W, strain snc1, hits give low values 0.991 | locus YBL061C, strain skt5, hits give low values 0.99 | locus YBR009C, strain hhf1, hits give low values 0.978 | locus YBR021W, strain FUR4, hits give low values 0.991 | locus YBR023C, strain chs3, hits give low values 0.996 | locus YBR171W, strain sec66, hits give low values 1 | locus YBR229C, strain ROT2, hits give low values 0.989 | locus YBR231C, strain swc5, hits give low values 0.985 | locus YBR279W, strain paf1, hits give low values 0.994 | locus YCL011C, strain gbp2, hits give low values 0.999 | locus YCL016C, strain dcc1, hits give low values 0.993 | locus YCL029C, strain bik1, hits give low values 0.969 | locus YCL061C, strain MRC1, hits give low values 0.998 | locus YCL069W, strain vba3, hits give low values 1 | locus YCR088W, strain abp1, hits give low values 0.998 | locus YDL005C, strain med2, hits give low values 0.984 | locus YDL035C, strain GPR1, hits give low values 1 | locus YDL040C, strain nat1, hits give low values 0.993 | locus YDL074C, strain BRE1, hits give low values 1.04 | locus YDL101C, strain DUN1, hits give low values 0.998 | locus YDL134C, strain PPH21, hits give low values 1 | locus YDL185W, strain tfp1, hits give low values 0.981 | locus YDL192W, strain arf1, hits give low values 0.977 | locus YDR001C, strain nth1, hits give low values 1.01 | locus YDR069C, strain doa4, hits give low values 0.977 | locus YDR101C, strain arx1, hits give low values 0.98 | locus YDR137W, strain rgp1, hits give low values 0.979 | locus YDR150W, strain NUM1, hits give low values 0.995 | locus YDR159W, strain sac3, hits give low values 0.96 | locus YDR162C, strain NBP2, hits give low values 1.01 | locus YDR195W, strain ref2 0.957 | locus YDR297W, strain sur2, hits give low values 0.989 | locus YDR318W, strain mcm21, hits give low values 0.972 | locus YDR334W, strain swr1, hits give low values 1 | locus YDR335W, strain msn5, hits give low values 1 | locus YDR388W, hits give low values 0.973 | locus YDR392W, strain spt3, hits give low values 0.919 | locus YDR502C, strain sam2, hits give low values 0.992 | locus YEL003W, strain gim4, hits give low values 1 | locus YEL037C, strain rad23, hits give low values 1 | locus YEL061C, strain CIN8 (second series), hits give low values 1.01 | locus YEL061C, strain CIN8, hits give low values 0.998 | locus YER015W, strain faa2, hits give low values 0.99 | locus YER016W, strain bim1, hits give low values 0.988 | locus YER110C, hits give low values 0.979 | locus YER111C, strain swi4, hits give low values 1 | locus YER155C, strain BEM2 (second series), hits give low values 0.974 | locus YER155C, strain BEM2, hits give low values 0.995 | locus YER167W, strain BCK2, hits give low values 0.983 | locus YFR010W, strain ubp6, hits give low values 1 | locus YGL078C, strain dbp3, hits give low values 0.98 | locus YGL086W, strain mad1, hits give low values 0.983 | locus YGL167C, strain pmr1, hits give low values 0.988 | locus YGL173C, strain kem1, hits give low values 0.995 | locus YGL227W, strain vid30, hits give low values 1 | locus YGL240W, strain doc1, hits give low values 0.952 | locus YGL248W, strain PDE1, hits give low values 0.991 | locus YGL253W, strain hxk2, hits give low values 1 | locus YGR078C, strain PAC10, hits give low values 1.01 | locus YGR135W, strain pre9, hits give low values 0.987 | locus YGR229C, strain SMI1, hits give low values 1.03 | locus YGR252W, strain gcn5, hits give low values 0.932 | locus YHR013C, strain ard1, hits give low values 0.96 | locus YHR027C, strain rpn1, hits give low values 0.994 | locus YHR030C, strain SLT2, hits give low values 0.998 | locus YHR079C, strain IRE1 (second series), hits give low values 0.964 | locus YHR094C, strain hxt1, hits give low values 0.981 | locus YHR129C, strain ARP1, hits give low values 1 | locus YHR142W, strain chs7, hits give low values 1.01 | locus YHR200W, strain rpn10, hits give low values 0.978 | locus YIL066C, strain RNR3, hits give low values 0.998 | locus YIL073C, strain SPO22, hits give low values 0.93 | locus YIL125W, strain kgd1, hits give low values 0.993 | locus YIR030C, strain dcg1, hits give low values 0.984 | locus YJL092W, strain hpr5, hits give low values 1.01 | locus YJL095W, strain BCK1 (second series), hits give low values 0.989 | locus YJL095W, strain BCK1, hits give low values 1.04 | locus YJL115W, strain asf1, hits give low values 0.995 | locus YJL129C, strain trk1, hits give low values 0.99 | locus YJL134W, strain LCB3, hits give low values 0.991 | locus YJL154C, strain vps35, hits give low values 1.01 | locus YJL164C, strain tpk1, hits give low values 0.979 | locus YJL166W, strain qcr8, hits give low values 0.974 | locus YJL168C, strain set2, hits give low values 0.983 | locus YJL187C, strain SWE1 (second series), hits give low values 1 | locus YJL187C, strain SWE1, hits give low values 0.987

— PubChem BioAssay AID1159580 (chemical genetic matrix, 2015)
